Results taken from PubChem BioAssay (NCATS).
Results filed as inconclusive are left out. The source made the active and inactive calls. Calls follow the shape of the dose curve; as a rule, active = well fitted inhibition curve with a large enough effect; inconclusive = small, poorly fitted or top-dose-only effect; inactive = flat fitted curve, though single readings scatter.

What was measured:
Test in all cases: qHTS profiling for inhibitors of Plasmodium falciparum proliferation (AID 504749); also: nearly all actives have a fitted effect of over 60% in size
Settings in all cases: P. falciparum in erythrocytes, SYBR Green DNA, 72 h; series mostly up to 28.7 µM
CP256 = system: CP256
Summary of the method: (§1)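 Each compound contacts P. falciparum-infected red blood cells for 72 h at 37 C; lysis buffer (Tris, EDTA, saponin, Triton X, SYBR Green I) is added and fluorescence measured next morning; values normalized to controls.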

CP260 = system: CP260
Summary of the method: as §1

CP262 = system: CP262
Summary of the method: as §1

CP265 = system: CP265
Summary of the method: as §1

CP268 = system: CP268
Summary of the method: as §1

CP269 = system: CP269
Summary of the method: as §1

CP297 = system: CP297
Summary of the method: as §1

CP305 = system: CP305
Summary of the method: as §1

CP315 = system: CP315
Summary of the method: as §1

CP325 = system: CP325
Summary of the method: as §1

CP329 = system: CP329
Summary of the method: as §1

DFO2036 = system: DFO2036
Summary of the method: as §1

DIV14 = system: DIV14
Summary of the method: as §1

DIV17 = system: DIV17
Summary of the method: as §1

DIV30 = system: DIV30
Summary of the method: as §1

Dd2 = system: Dd2
Summary of the method: as §1

ECU = system: ECU
Summary of the method: as §1

FAB9 = system: FAB9
Summary of the method: as §1

HB3 = system: HB3
Summary of the method: as §1

JCK = system: JCK
Summary of the method: as §1

P93_24 = system: P93_24
Summary of the method: as §1

P94_40 = system: P94_40
Summary of the method: as §1

PAD = system: PAD
Summary of the method: as §1

PC15 = system: PC15
Summary of the method: as §1

PC26 = system: PC26
Summary of the method: as §1

PC49 = system: PC49
Summary of the method: as §1

SC27B = system: SC27B
Summary of the method: as §1

TAB113 = system: TAB113
Summary of the method: as §1

Measured: Potency

C=C1C(=O)O[C@@H]2[C@@H]1CC/C(C)=C\CC[C@@]1(C)O[C@H]21
inactive: all assays above
